This is an account of results in PubChem BioAssay AID651658 (Broad Institute, 2012).

Among all 340,000 compounds or so, about 5,100 (1.5%) were called active. The sample holds actives, similar compounds and a random draw of the others, so the mix is not that of the screen. Values without a mark were called inactive.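 The calls were made as follows: active = mean Tm shift, scaled 0 neutral to 100 positive control, at about 1.3% or above, every replicate too (limit read from the data); inconclusive = no clear call, values can overlap the other calls; inactive = the rest.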

In the test the target is Fibroblast growth factor 22 (Homo sapiens) (UniProt Q9HCT0). The test can be described thus: binders of human FGF22 protein, primary screen, FGF22 synaptogenesis inhibitor project, biophysical, thermal shift, single point (AID 651658). Particulars: recombinant FGF22 thermal shift, SYPRO orange fluorescence; at 9.99 µM; active compounds read high; percent of sucrose octasulfate shift, DMSO zero.
Sequence of Fibroblast growth factor 22 (Homo sapiens) (Q9HCT0 whole entry, looked up): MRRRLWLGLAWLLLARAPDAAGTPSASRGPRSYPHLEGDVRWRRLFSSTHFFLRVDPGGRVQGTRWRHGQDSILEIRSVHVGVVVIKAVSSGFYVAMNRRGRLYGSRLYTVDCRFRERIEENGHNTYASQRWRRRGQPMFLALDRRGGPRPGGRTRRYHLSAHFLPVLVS
As to `COc1ccc(-c2cc(C(=O)NC(Cc3c[nH]c4ccccc34)C(=O)O)c(C)o2)cc1OC` (stereo unspecified), the activity (Tm shift, normalised) was 1.25%.

With `C[C@@H]1CN([C@H](C)CO)S(=O)(=O)c2ccc(-c3ccncc3)cc2O[C@@H]1CN(C)C(=O)Nc1ccc(C(F)(F)F)cc1`, the activity (Tm shift, normalised) is 1.48% (active).

Take `Cc1noc(C)c1S(=O)(=O)Nc1ccc2c(c1)CC(=O)N([C@@H](C)CO)C[C@@H](C)[C@H](CN(C)C)O2`: the activity (Tm shift, normalised) was -0.289%.

`Cn1cc(C(=O)c2ccc(Cl)cc2Cl)cc1C(=O)NN`: the activity (Tm shift, normalised) is -0.308%.

With `COc1ccccc1-c1cnc2c(c1)C(=O)N([C@@H](C)CO)C[C@H](C)[C@H](CN(C)C(=O)c1ccncc1)O2`, the activity (Tm shift, normalised) is 0.396%.

Turning to `C[C@@H](O)C#Cc1ccc([C@H]2[C@@H](CO)N3CCCCN(S(=O)(=O)c4ccccc4)C[C@@H]23)cc1`, the activity (Tm shift, normalised) was -0.117%.

As for `O=C(Nc1ccccc1F)N1C[C@H]2[C@@H](c3ccccc31)[C@@H](CO)N2C(=O)Cc1cccnc1`, the activity (Tm shift, normalised) was 0.459%.

With `CCNS(=O)(=O)c1ccc(CCC(=O)N2CCN(c3ccc(OC)cc3)CC2)cc1`, the activity (Tm shift, normalised) is 0.369%.

For `CO[C@H]1CN(C)C(=O)c2cc(NC(=O)C3CCC3)ccc2OC[C@H](C)N(CC2CCCCC2)C[C@@H]1C`, the activity (Tm shift, normalised) was 0.141%.

As to `CN1CCN(/N=C/c2ccc(C#N)cc2)CC1`, the activity (Tm shift, normalised) was 0.346%.

For `CC(=O)N1CCN(C(=O)C2(NC(=O)Nc3ccc(C)cc3)CCCCC2)CC1`, the activity (Tm shift, normalised) is -0.042%.

For the compound `Cc1ccc(NC(=O)C(=O)NCC2CCN(C(=O)c3cccc([N+](=O)[O-])c3)CC2)cc1`, the activity (Tm shift, normalised) was 0.238%.

As for `C[C@H]1CN([C@@H](C)CO)C(=O)CCCn2nncc2CO[C@@H]1CN(C)S(=O)(=O)c1ccccc1C#N`, the activity (Tm shift, normalised) was -0.468%.

Regarding `CCCC#Cc1cnc2c(c1)C(=O)N([C@@H](C)CO)C[C@@H](C)[C@@H](CN(C)Cc1ccccc1F)O2`, the activity (Tm shift, normalised) was -0.354%.

Take `CCOc1ccc(/C=N\NC(=O)c2c(C)nc3cc(C)ccn23)cc1`: the activity (Tm shift, normalised) is -0.098%.

For `O=C(NC(=S)N1CCc2ccccc21)c1ccco1`, the activity (Tm shift, normalised) was 0.306%.

For `COc1ccc(NC(=O)Nc2ccc3c(c2)[C@@H]2C[C@@H](CC(=O)NCc4ccncc4)O[C@@H](CO)[C@@H]2O3)cc1`, the activity (Tm shift, normalised) was -0.189%.

Take `CCC1C(=O)NCCN1C(=O)c1ccc2nc(Cc3ccc(OC)cc3)oc2c1` (stereo unspecified): the activity (Tm shift, normalised) was 0.064%.

For `Cc1ccc(NC(=O)CSc2nnc(CNC(=O)c3ccccc3F)o2)cc1Cl`, the activity (Tm shift, normalised) is 0.074%.

On to `CCCC(=O)Nc1ccc2c(c1)C(=O)N(C)C[C@H](OC)[C@H](C)CN(C(=O)c1ccccn1)[C@H](C)CO2`, for which the activity (Tm shift, normalised) was -0.212%.

For the compound `COc1ccc(NC(=O)Nc2ccc3c(c2)C(=O)N([C@H](C)CO)C[C@H](C)[C@@H](CN(C)Cc2ccc(C(=O)O)cc2)OCCCC[C@H](C)O3)cc1`, the activity (Tm shift, normalised) is -0.009%.

Take `COc1ccc(S(=O)(=O)N(C)C[C@H]2OCCCC[C@H](C)Oc3ccc(NC(=O)CCC(F)(F)F)cc3C(=O)N([C@@H](C)CO)C[C@@H]2C)cc1`: the activity (Tm shift, normalised) was 0.44%.

In the case of `O=C(Nc1c2c(nc3ccccc13)CCCC2)c1ccccc1Br`, the activity (Tm shift, normalised) was 44.2% (active).

With `CN1CCN(C(=O)c2ccc(-c3ccc(Br)cc3)o2)CC1`, the activity (Tm shift, normalised) is -0.078%.

Take `Cc1cc(Cl)ccc1OCCCC(=O)NCc1ccccn1`: the activity (Tm shift, normalised) is 43.6% (active).

As for `C[C@@H]1CCCCO[C@@H](CN(C)C(=O)CCCN(C)C)[C@@H](C)CN([C@H](C)CO)C(=O)c2cc(NC(=O)CCCN(C)C)ccc2O1`, the activity (Tm shift, normalised) was -0.145%.

Turning to `CCOc1ccc(/C=C(/NC(=O)c2ccccc2)C(=O)NCCC(=O)O)cc1`, the activity (Tm shift, normalised) was 43.7% (active).

As for `COCC(=O)Nc1ccc2c(c1)OC[C@H](C)N(C)C[C@@H](C)[C@@H](OC)CN(C)C2=O`, the activity (Tm shift, normalised) was 38% (active).

`O=C(N/C(=C\c1ccc(F)cc1)C(=O)N1CCCCCC1)c1ccccc1`: the activity (Tm shift, normalised) was -0.445%.

For `C[C@H]1CN([C@@H](C)CO)C(=O)Cc2cc(NC(=O)Cn3cnnn3)ccc2O[C@H]1CN(C)Cc1ccc(C(=O)O)cc1`, the activity (Tm shift, normalised) is -0.049%.

Take `COc1cc(C(=O)NCc2ccncc2)cc(Br)c1OCc1ccccc1`: the activity (Tm shift, normalised) is -0.2%.

Take `Cc1cc(NC(=O)CCC(=O)N(CC(=O)NCC2CCCO2)c2ccccc2)no1` (stereo unspecified): the activity (Tm shift, normalised) was 0.811%.

In the case of `CNC[C@@H]1Oc2ccc(NC(=O)C3CCCCC3)cc2C(=O)N([C@@H](C)CO)C[C@H]1C`, the activity (Tm shift, normalised) is 1.59% (active).

Take `CCCC#Cc1cnc2c(c1)C(=O)N([C@H](C)CO)C[C@H](C)[C@H](CN(C)C(=O)Cc1ccncc1)O2`: the activity (Tm shift, normalised) was 0.077%.

For `CC(C)c1ccc(OCC(O)CN2CCN(c3ccccn3)CC2)cc1` (stereo unspecified), the activity (Tm shift, normalised) was -0.21%.

With `CCCNC(=O)Nc1ccc2c(c1)C(=O)N(C)C[C@H](OC)[C@@H](C)CN(C)[C@@H](C)CO2`, the activity (Tm shift, normalised) is -0.468%.

On to `CCC(=O)N(C)C[C@@H]1Oc2ncc(C#Cc3cccnc3)cc2C(=O)N([C@@H](C)CO)C[C@@H]1C`, for which the activity (Tm shift, normalised) was 0.101%.

In the case of `S=C(Cc1ccc(Cl)cc1)N1CCOCC1`, the activity (Tm shift, normalised) is 43.7% (active).

As for `NC(=O)Nc1ccc(C(=O)OCC(=O)NC2CCCc3ccccc32)cc1` (stereo unspecified), the activity (Tm shift, normalised) was 43% (active).

Regarding `CCN(CC(=O)Nc1cccc(S(N)(=O)=O)c1)Cc1nc2ccccc2c(=O)[nH]1`, the activity (Tm shift, normalised) is 42.3%.

On to `COCC(=O)N1CC(=O)N2[C@H](CO)[C@@H](c3ccc(-c4ccccc4F)cc3)[C@H]2C1`, for which the activity (Tm shift, normalised) was -0.341%.

Regarding `COc1cccc(C2CC(c3ccccc3)=NN2S(=O)(=O)c2ccccc2)c1OC` (stereo unspecified), the activity (Tm shift, normalised) was 44% (active).

In the case of `CN(C)CCNC(=O)Cc1ccc([N+](=O)[O-])cc1`, the activity (Tm shift, normalised) is 0.505%.

Take `Cc1ccc(OCC(=O)NC(C)c2ccccc2)c([N+](=O)[O-])n1` (stereo unspecified): the activity (Tm shift, normalised) is 43.5% (active).

As to `O=C(Nc1ccc(Cl)cc1)Nc1ccc(Oc2cccnc2)nc1`, the activity (Tm shift, normalised) is 0.04%.

Take `C[C@@H]1CN([C@@H](C)CO)S(=O)(=O)c2ccc(C#C[C@@H](C)O)cc2O[C@@H]1CN(C)C(=O)CN(C)C`: the activity (Tm shift, normalised) was -0.212%.

Take `O=C(Cc1ccncc1)NCC[C@H]1CC[C@@H](NC(=O)Nc2ccc(Cl)cc2)[C@@H](CO)O1`: the activity (Tm shift, normalised) was -0.005%.

On to `O=C(c1ccc(F)cc1)N1CC2(C1)[C@H](c1ccccc1)[C@@H](CO)N2Cc1ccccn1`, for which the activity (Tm shift, normalised) is -0.271%.

Regarding `O=C(c1ccc2ccccc2n1)N1CCN(c2ccccc2Cl)CC1`, the activity (Tm shift, normalised) was 43.4% (active).

Turning to `COc1ccc2c3c([nH]c2c1)[C@@H](CO)NCC31CN(S(=O)(=O)c2cccs2)C1`, the activity (Tm shift, normalised) was 0.072%.

With `O=C(C[C@@H]1CC[C@@H]2[C@H](COC[C@H](O)CN2S(=O)(=O)c2ccc(Oc3ccccc3)cc2)O1)NCCN1CCCCC1`, the activity (Tm shift, normalised) was 0.107%.
